# Assay outcomes from PubChem BioAssay.
# HepG2 viability: qHTS for Inhibitors of TGF-b: Cytotox Counterscreen. HepG2 CAGA-GFP viability, ATP luminescence, 18 h. Potency, µM (titrated, usually from 46.1 µM), for inactives: at the top dose activity change, negative = cytotoxicity, usual class: cytotoxic. actives 0.76% (n = 410,000). AID 588856, 2011
#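 HepG2 CAGA-GFP cells (1000/well, DMEM with 1% FBS) received compound, then TGF-beta at 500 pg/mL final, and were incubated 18 hours at 37 degrees C. Viability was read by CellTiter-Glo luminescence. Media-only wells were set as complete cell-killing and DMSO as no toxicity.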
# ATXN2 expr inh: Primary qHTS for Inhibitors of ATXN expression. Potency, µM (top dose mostly 57 µM), inactives show at the top dose activity change, negative = inhibition, most hits filed as inhibitors. HEK-293 ATXN2-luciferase reporter, luminescence, 24 h. actives 0.72% (n = 360,000); further: on the % scale 0 is the no-effect control and ±100 the full control effect; nearly all actives have a fitted effect of over 55% in size
#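 qHTS (up to 57 uM final) was run with 24 h compound exposure of reporter cells at 37 °C. Each well was multiplexed: SteadyGlo luminescence measured ATXN2-luciferase expression after a fluorogenic Gly-Phe-AFC viability readout (25 uM final).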
# KB-3-1 tox: qHTS assay for MDR1-selective chemotherapeutics: Primary screen using the parental adenocarcinoma cell KB-3-1 | Potency, µM (top dose mostly 46.1 µM), actives largely listed as cytotoxic | actives 1.4% (n = 400,000) | KB-3-1 viability, CellTiter-Glo ATP luminescence, 72 h; further: on the % scale 0 is the no-effect control and ±100 the full control effect; nearly all actives have a fitted effect of over 60% in size
#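 Cytotoxicity in the drug-sensitive parental line KB-3-1 was scored as loss of CellTiter-Glo luminescence following 72 h incubation with compound. Values come from curve fitting of normalized concentration-response data.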
# TGFb SMAD3 inh: qHTS for Inhibitors of TGF-b | AID 588855, 2011 | Potency, µM (top dose mostly 46.1 µM), inactives show at the top dose activity, negative = inhibition, hits mostly inhibitors | HepG2 CAGA-GFP TGF-b/SMAD3 reporter, GFP fluorescence, 18 h; TGF-beta stimulated, 500 pg/mL final | actives 1.2% (n = 410,000); further: on the % scale 0 is the no-effect control and ±100 the full control effect; nearly all actives have a fitted effect of over 65% in size
#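 HEPG2 CAGA-GFP reporter cells (1000/well, DMEM with 1% FBS) received compounds, then recombinant TGF-beta at 500 pg/mL final for 18 hours at 37 degrees C. Per-cell GFP summed per well was normalised to unstimulated and stimulated DMSO controls before curve fitting.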
# KB-V1 MDR tox: qHTS assay for MDR1-selective chemotherapeutics: Primary screen using the drug-selected MDR subline cells KB-V1; KB-V1 MDR cells viability, CellTiter-Glo, 72 h; Potency, µM (top dose mostly 46.1 µM), hits mostly cytotoxic; actives 3.4% (n = 400,000); further: on the % scale 0 is the no-effect control and ±100 the full control effect; nearly all actives have a fitted effect of over 60% in size
#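 Compound-treated KB-V1 multidrug-resistant cells, 72 h, 37 degrees C; viability by CellTiter-Glo. Fitted qHTS curves give the values.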
# S2 tox: Viability Counterscreen for Primary qHTS for Inhibitors of ATXN expression; S2 cells (HEK-293 line with an ATXN2-luciferase reporter) viability, CellTiter-Fluor protease fluorescence, 24 h; Potency, µM (top dose mostly 56.7 µM), most hits filed as cytotoxic; actives 0.49% (n = 400,000); AID 651635, 2014; further: nearly all actives have a fitted effect of over 40% in size
# The depositor's hits bear a star; i = inactive; u = inconclusive; x = not tested or not shown; ! = not confirmed by another sample. A selection: hits, their analogues and other compounds. The true share with any hit is near 5.9%. The call rests on the fitted dose curve; in most records, active means well fitted curve in the direction sought with a large enough effect; inconclusive means small, poorly fitted or top-dose-only effect, or another doubt; inactive means no such curve, though single readings can be large; an effect the other way counts as inactive or inconclusive. Potency means the concentration at half of the fitted maximal effect.
SMILES,HepG2 viability,ATXN2 expr inh,KB-3-1 tox,TGFb SMAD3 inh,KB-V1 MDR tox,S2 tox
COc1ccc(CC(=O)NCCc2sc(-c3cccc(F)c3)nc2C)cc1,-11%,-22%,i,-27%,i,i
Cc1nc2c3ccccc3nc(SCC(=O)N3CC(C)CC(C)C3)n2n1 (centres undefined),-4%,4%,i,-2%,0.58µM*,i
CCS(=O)(=O)Nc1cc(C(=O)N2CCCN(C=O)CC2)c2c(c1)nc(-c1ccccc1)n2C,x,x,x,x,x,i
Cc1nn(CC(=O)Nc2ccc3c(c2)CCC3)c(C)c1[N+](=O)[O-],0%,-5%,i,-9%,18µM*,i
O=C1CCCC2=C1C1(CCCC1)N=C(Nc1nc3ccccc3n1Cc1ccccc1)N2,x,x,i,x,i,x
CCc1c(C)nc2ncnn2c1NCCc1ccc(OC)cc1,-15%,-36%,5.6µM*,-6%,u,i
Cc1ccc(Cn2c(=N)n(CC(=O)c3ccc([N+](=O)[O-])cc3)c3ccccc32)cc1,-25%,20µM*,18µM*,-22%,15µM*,x
Cc1ccccc1C1(CC(=O)N2CCCCC2C)CC(=O)N(Cc2cccnc2)C1=O (centres undefined),x,x,x,x,x,i
Oc1ccccc1C1C=C(c2ccc3c(c2)OCO3)NC(c2cccc(F)c2)N1 (centres undefined),18µM*,x,x,u,x,x
COc1cccc(-c2ccnc(-n3ncc(C(=O)NCC(C)(C)CN(C)C)c3C)n2)c1,x,x,x,x,x,i
COc1ccccc1CCNC(=O)Cc1c(C)c2c(cc(C)c3c(C)coc32)oc1=O,-18%,x,x,15%,x,x
O=C(Nc1ccc(F)cc1)C(Sc1nnc2ccccn12)c1ccccc1 (centres undefined),0%,-7%,i,-18%,5.8µM*,i
CCc1nc2c(C#N)c(-c3ccc(Cl)cc3)ccn2n1,1%,1%,u,19%,u,i
CCN(CC)CCN1C(=O)/C(=C\c2ccc(Cl)c([N+](=O)[O-])c2)SC1=Nc1ccc(OC)cc1,20µM*,32µM*,u,u,i,x
Cc1ccc(NC(=O)CSc2nnc(-c3ccccc3)n2C)cc1,2%,x,u,-6%,i,x
O=C1CCN(CCc2ccccc2)CCN1[C@H](CSc1ccc(Br)cc1)Cc1ccccc1,-4%,-26%,u,u,i,u
Cc1ccc(C(=O)N2CCN(c3cccc(Cl)c3)CC2)cc1C,8%,-13%,u,-18%,u,i
COc1cccc(C(=O)Nc2ccccc2-c2nc(-c3ccc(C)cc3)no2)c1,1%,x,i,0%,i,x
COc1ccc(-c2c(-c3ccc(OC)c(C)c3O)n[nH]c2C)cc1,-65%,u,i,14µM*,i,x
CCOc1ccccc1NC(=O)C(OC(=O)c1ccc(O)cc1)c1ccccc1 (centres undefined),-28%,-2%,u,u,15µM*,i
COC(=O)C1=CN(c2cccc(OCc3ccccc3)c2)C(N)=C(C#N)C1c1cccc(OC)c1OC (centres undefined),x,x,i,x,u,x
COc1ccc(OC(C)C(=O)Nc2ccc([N+](=O)[O-])cc2)cc1 (centres undefined),-9%,-23%,i,-11%,u,i
O=C(Nc1c(Cl)cc(Cl)cc1C(=O)NCc1cccnc1)c1ccc(Cl)cc1Cl,1%,-11%,u,-6%,i,i
c1ccc2c(c1)CC(N1CCCCC1)c1ccccc1S2 (centres undefined),-49%,-31%,i,0%,i,i
COc1cccc(CNC(=O)CSc2c3c(nc4ccc(Cl)cc24)CCCC3)c1OC,-57%,x,x,u,x,x
CSC(=NC(C)c1ccccc1)NS(=O)(=O)c1cccs1 (centres undefined),-32%,-5%,u,u,23µM*,i
O=C(Nc1cccc(C(F)(F)F)c1)C1Cc2c(-c3ccccc3Oc3ccccc3)ccnc2O1 (centres undefined),-7%,u,u,u,18µM*,i
